# In PubChem BioAssay (Tox21):
# Several values for one entry are separate records, joined by “and”; a condition that tells them apart may be missing. Equal entries are not always repeated. Results filed as inconclusive are left out. Entries that show only a call come without a potency. A structure can be active in one record and inactive in another. Activity calls are given as the source filed them. Unless noted, calls follow the shape of the dose curve; as a rule, active = well fitted curve in the direction sought with a large enough effect in the repeat runs; inconclusive = weak or mixed curves; inactive = no such curve, though single readings can be large; an effect the other way counts as inactive or inconclusive.
# What was measured:
# [1] = qHTS assay for small molecule agonists of the p53 signaling pathway (AID 651631; calls by dose curve; also: nearly all actives have a fitted effect of over 15% in size; also: potency is read from the fitted curve at half-maximal effect)
# How it was run: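 We treat p53RE-bla HCT-116 cells with compounds for 16 h at 37 °C, add LiveBLAzer B/G FRET substrate for 2 h at room temperature, and measure fluorescence intensity.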
# [2] = qHTS assay for small molecules that induce genotoxicity in human embryonic kidney cells expressing luciferase-tagged ATAD5 (AID 651632); also: nearly all actives have a fitted effect of over 15% in size
# How it was run: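 A rise in luciferase signal from ATAD5-tagged HEK293T cells marks genetic stress. Cells were exposed to compounds for 16 hr at 37C, 5% CO2, then luciferase was quantified after a 30 min room-temperature incubation with Amplite.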
# [3] = qHTS assay for small molecule agonists of the p53 signaling pathway - cell viability (AID 651633; calls by dose curve;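 also: p53RE-bla HCT reporter cells with a stable beta-lactamase p53 reporter; series mostly up to about 83 µM; nearly all actives have a fitted effect of over 30% in size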)
# How it was run: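 Viability counter-read: CellTiter-Glo luminescence (30 min, room temperature) in the same p53RE-bla plates. These plates had been exposed to compounds for 16 h at 37 C.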
# [4] = qHTS assay for small molecules that induce genotoxicity in human embryonic kidney cells expressing luciferase-tagged ATAD5 - cell viability (AID 651634; calls by dose curve; also: nearly all actives have a fitted effect of over 25% in size)
# How it was run: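 Cytotoxicity counter-readout: after 15.5 hr compound treatment at 37C, live-cell protease activity in ATAD5-luciferase HEK293T cells measured by CellTiter-Fluor fluorescence, 30 min development at 37C.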
# [5] = qHTS assay for small molecule disruptors of the mitochondrial membrane potential - cell viability (AID 720634; calls by dose curve; also: nearly all actives have a fitted effect of over 20% in size; also: potency is read from the fitted curve at half-maximal effect)
# How it was run: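 Cytotoxicity was quantified from ATP content by CellTiter-Glo luminescence in the same wells as the MMP dye read-out. HepG2 (2,000 cells/well) were plated overnight and exposed to compounds for 1 hr at 37 C.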
# [6] = qHTS assay to test for compound auto fluorescence at 590 nm (red) in HepG2 cells (AID 720674)
# How it was run: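 Red autofluorescence (Ex/Em 540/590 nm, Rose Bengal sodium equivalents) was measured in HepG2 cells, 2,000 per well in MEM plus 10% FBS, plated overnight at 37 C. Readings were taken 1 hr after adding 23 nL compound or DMSO, at 37 C and 5% CO2.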
# [7] = qHTS assay to test for compound auto fluorescence at 535 nm (green) in HepG2 cells (AID 720675)
# [8] = qHTS assay to test for compound auto fluorescence at 590 nm (red) in HEK293 cells (AID 720679)
# How it was run: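 Red autofluorescence, HEK293 cells: 2,000 cells/well; attach 4-5 hr 37C; add 23 nL cpd or DMSO; incubate o/n 37C 5% CO2; read Ex540/Em590; Rose Bengal sodium reference.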
# [9] = qHTS assay to test for compound auto fluorescence at 460 nm (blue) in HEK293 cells (AID 720678)
# How it was run: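 Intrinsic compound fluorescence is recorded in live HEK293 cultures after overnight incubation at 37C, 5% CO2, using excitation 405 nm and emission 460 nm. Values are referenced to triamterene.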
# [10] = qHTS assay for small molecule disruptors of the mitochondrial membrane potential (AID 720635); also: potency is read from the fitted curve at half-maximal effect
# How it was run: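 Mitochondrial membrane potential tracked with Mito-MPS dye, red aggregates (ex 540/em 590 nm) against green monomers (ex 490/em 535 nm). Compound treatment 1 hr at 37C, dye 30 min in HepG2.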
SMILES,Potency [1],outcome [2],Potency [3],Potency [4],Potency [5],outcome [6],outcome [7],outcome [8],outcome [9],Potency [10]
O=C(Cl)C(Cl)Cl,inactive,inactive,inactive,inactive,inactive,inactive,inactive,inactive,,
C=C(Cl)CSC(=S)N(CC)CC,inactive,inactive,inactive,inactive,inactive,inactive,inactive,inactive,inactive,
CN1COCN(Cc2cnc(Cl)s2)/C1=N\[N+](=O)[O-],inactive,inactive,inactive,inactive,inactive,inactive,inactive,inactive,,
C=C(Cl)CCl,inactive,,inactive,inactive,inactive,inactive,inactive,inactive,inactive,inactive
CCc1cc(OC)c(C[C@H](C)N)cc1OC,inactive,inactive,inactive,inactive,inactive,inactive,inactive,inactive,,
NC1(c2ccccc2)CCCCC1,inactive,inactive,inactive,inactive,inactive,inactive,inactive,inactive,inactive,
N=C(N)[Se],inactive,,inactive,inactive,inactive,inactive,inactive,inactive,inactive,inactive
COP(=O)(OC)O/C(C)=C/C(=O)N(C)C,inactive,inactive,inactive,inactive,,inactive,inactive,inactive,inactive,
CCCCS(=O)(=O)Cl,inactive,,inactive,inactive,inactive,inactive,inactive,inactive,inactive,inactive
[P]#[In],inactive,inactive,inactive,inactive,inactive,inactive,inactive,inactive,,
CCCCCCCCBr,inactive,inactive,inactive,inactive,,inactive,inactive,inactive,inactive,
NC(=O)CS(=O)C(c1ccccc1)c1ccccc1 (configuration not stated),inactive,inactive,inactive,inactive,inactive,inactive,inactive,inactive,inactive,
O=C(CCl)NCO,inactive,inactive,inactive,inactive,inactive,inactive,inactive,inactive,,
O=C1C2CC=CCC2C(=O)N1SC(Cl)(Cl)Cl (configuration not stated),5.96 µM (active),inactive,inactive,,29.8 µM (active) and inactive and 60.1 µM (active),inactive,inactive,inactive,inactive,8.41 µM (active) and 43.1 µM (active) and 8.49 µM (active)
CC(=NC#N)N(C)Cc1ccc(Cl)nc1,inactive,inactive,inactive,inactive,inactive,inactive,inactive,inactive,inactive,
COc1cccc([C@@]2(O)CCCC[C@@H]2CN(C)C)c1,inactive,inactive,inactive,inactive,inactive,inactive,inactive,inactive,,
CCCCCCC(=O)CCCCCC/C=C/C[C@@H](O)[C@H](O)[C@@](N)(CO)C(=O)O,inactive,,inactive,inactive,inactive,inactive,inactive,inactive,inactive,inactive
OP(O)c1ccccc1,inactive,,inactive,inactive,inactive,inactive,inactive,inactive,inactive,inactive
N#CN=C1SCCN1Cc1ccc(Cl)nc1,inactive,,inactive,inactive,inactive,inactive,inactive,inactive,inactive,inactive
ClCCCCl,inactive,inactive,inactive,inactive,inactive,inactive,inactive,inactive,,
C/C=C/CC#N,inactive,inactive,inactive,inactive,inactive,inactive,inactive,inactive,,
c1cncc([C@@H]2CCCCN2)c1,inactive,inactive,inactive,,inactive,inactive,inactive,inactive,inactive,
CC(Cl)(Cl)Cl,inactive,inactive,inactive,inactive,inactive,inactive,inactive,inactive,inactive,
COc1ccccc1OC,inactive,inactive,inactive,inactive,inactive,inactive,inactive,inactive,,
N[C@@H](Cc1ccc(Oc2cc(I)c(O)c(I)c2)c(I)c1)C(=O)O,,inactive,inactive,inactive,inactive,inactive,inactive,inactive,,inactive
